Measurements published in PubChem BioAssay (EPA / NIEHS).
Activity calls are given as the source filed them. How the source made its calls: active means hit-call score of the fitted dose curve at least 0.9, where 1 is the maximum; inactive means score below 0.9.

Assays:
Conditions in all cases: mRNA level, 48 h; actives raise or lower the signal
[1] = read-out: MicroRNA 122 (MIR122), gene 406906; test: LTEA_HepaRG_MIR122: Life Technologies and Expression Analysis (LTEA) Assay for MicroRNA 122 (MIR122) using HepaRG (AID 2283516); further: the transcript read is the microRNA miR-122
Outline: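 qRT-PCR read-out (TaqMan, Fluidigm array), normalized to three housekeeping genes; HepaRG cells dosed 48 h at 8 concentrations up to 100 uM in 0.5% DMSO, duplicate; gain or loss fitted against DMSO baseline.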

[2] = read-out: matrix metalloproteinase-10 (MMP10), MMP10 (gene 4319); test: LTEA_HepaRG_MMP10: Life Technologies and Expression Analysis (LTEA) Assay for matrix metalloproteinase-10 (MMP10) using HepaRG (AID 2283517)
Outline: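 In differentiated HepaRG cultures kept in 0.5% DMSO, test chemicals act for 48 h over an eight-point range with a top dose of 100 uM. Expression is then quantified by TaqMan RT-PCR against ACTB, GAPDH and POLR2A.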

MYC, MYC (gene 4609) = test: LTEA_HepaRG_MYC: Life Technologies and Expression Analysis (LTEA) Assay for MYC using HepaRG (AID 2283518)
Outline: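 HepaRG, ~100,000 cells/well, collagen I; 48 h plating; serum-free induction medium; 48 h dosing, duplicate, 100 uM top, half-log, 0.5% DMSO; total RNA → qRT-PCR MYC; gain/loss fit vs DMSO.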

[3] = read-out: matrix metalloproteinase-3 (MMP3), MMP3 (gene 4314); test: LTEA_HepaRG_MMP3: Life Technologies and Expression Analysis (LTEA) Assay for matrix metalloproteinase-3 (MMP3) using HepaRG (AID 2283519)
Outline: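 Human liver HepaRG cultures received chemicals (top concentration 100 uM, 0.5% DMSO) for 48 h in duplicate. MMP3 mRNA induction or loss was then assessed via TaqMan qRT-PCR with housekeeping-gene normalisation.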

[4] = read-out: Paternally Expressed 10 (PEG10), PEG10 (gene 23089); test: LTEA_HepaRG_PEG10: Life Technologies and Expression Analysis (LTEA) Assay for Paternally Expressed 10 (PEG10) using HepaRG (AID 2283520);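 on AC50: differentiated HepaRG human liver cells in serum-free induction medium with 0.5% DMSO; PEG10 transcript by qRT-PCR normalised to ACTB GAPDH and POLR2A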
Outline: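 qRT-PCR read-out: PEG10 mRNA normalised to three housekeeping genes, fitted bidirectionally against 0.5% DMSO vehicle. HepaRG cells received test chemicals for 48 h in serum-free induction medium, 8 points, top 100 uM, half-log steps.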

[5] = read-out: Nuclear factor NF-kappa-B p105 subunit (Homo sapiens) (UniProt P19838); test: LTEA_HepaRG_NFKB1: Life Technologies and Expression Analysis (LTEA) Assay for Nuclear Factor Kappa B Subunit 1 (NFKB1) using HepaRG (AID 2283521)
Outline: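 NFKB1 transcript was measured by TaqMan qRT-PCR on Fluidigm arrays, normalised to three housekeeping genes and fitted in both directions against 0.5% DMSO. HepaRG cells were dosed in duplicate for 48 h in serum-free induction medium, eight half-log steps from 100 uM.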

[6] = read-out: Protein phosphatase 2A (PPP2R4), PTPA (gene 5524); test: LTEA_HepaRG_PPP2R4: Life Technologies and Expression Analysis (LTEA) Assay for Protein phosphatase 2A (PPP2R4) using HepaRG (AID 2283522)
Outline: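 HepaRG, 48 h exposure, 8-pt half-log series from 100 uM, 0.5% DMSO vehicle, duplicates. Readout: PPP2R4 mRNA, Fluidigm qRT-PCR, housekeeping-normalized. Bidirectional curve fit vs DMSO baseline.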

[7] = read-out: Phosphatase and tensin (PTEN), PTEN (gene 5728); test: LTEA_HepaRG_PTEN: Life Technologies and Expression Analysis (LTEA) Assay for Phosphatase and tensin (PTEN) using HepaRG (AID 2283523)
Outline: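 Expression of PTEN is quantified in the human liver line HepaRG following two days of dosing (top concentration 100 uM, half-log dilutions, 0.5% DMSO). Values derive from bidirectional curve fitting relative to DMSO controls.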

[8] = read-out: solute carrier (SLC22A1), SLC22A1 (gene 6580); test: LTEA_HepaRG_SLC22A1: Life Technologies and Expression Analysis (LTEA) Assay for solute carrier (SLC22A1) using HepaRG (AID 2283524);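 on AC50: differentiated human HepaRG liver cells in serum-free induction medium; TaqMan qRT-PCR normalized to ACTB GAPDH and POLR2A housekeeping genes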
Outline: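 Transcript induction or suppression of SLC22A1 in human HepaRG cultures is scored after 48 h chemical treatment, with DMSO (0.5%) as baseline for bidirectional fitting. Concentrations span eight half-log points topping at 100 uM.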

[9] = read-out: Pyruvate Dehydrogenase Kinase 4 (PDK4), PDK4 (gene 5166); test: LTEA_HepaRG_PDK4: Life Technologies and Expression Analysis (LTEA) Assay for Pyruvate Dehydrogenase Kinase 4 (PDK4) using HepaRG (AID 2283525)
Outline: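 Eight-point, half-log concentration series (max 100 uM, 0.5% DMSO) applied to differentiated HepaRG cells for 48 h in duplicate. Endpoint: PDK4 mRNA induction or repression by qRT-PCR against DMSO baseline.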

Measured: AC50

Chain of Nuclear factor NF-kappa-B p105 subunit (Homo sapiens) (P19838 whole entry, looked up): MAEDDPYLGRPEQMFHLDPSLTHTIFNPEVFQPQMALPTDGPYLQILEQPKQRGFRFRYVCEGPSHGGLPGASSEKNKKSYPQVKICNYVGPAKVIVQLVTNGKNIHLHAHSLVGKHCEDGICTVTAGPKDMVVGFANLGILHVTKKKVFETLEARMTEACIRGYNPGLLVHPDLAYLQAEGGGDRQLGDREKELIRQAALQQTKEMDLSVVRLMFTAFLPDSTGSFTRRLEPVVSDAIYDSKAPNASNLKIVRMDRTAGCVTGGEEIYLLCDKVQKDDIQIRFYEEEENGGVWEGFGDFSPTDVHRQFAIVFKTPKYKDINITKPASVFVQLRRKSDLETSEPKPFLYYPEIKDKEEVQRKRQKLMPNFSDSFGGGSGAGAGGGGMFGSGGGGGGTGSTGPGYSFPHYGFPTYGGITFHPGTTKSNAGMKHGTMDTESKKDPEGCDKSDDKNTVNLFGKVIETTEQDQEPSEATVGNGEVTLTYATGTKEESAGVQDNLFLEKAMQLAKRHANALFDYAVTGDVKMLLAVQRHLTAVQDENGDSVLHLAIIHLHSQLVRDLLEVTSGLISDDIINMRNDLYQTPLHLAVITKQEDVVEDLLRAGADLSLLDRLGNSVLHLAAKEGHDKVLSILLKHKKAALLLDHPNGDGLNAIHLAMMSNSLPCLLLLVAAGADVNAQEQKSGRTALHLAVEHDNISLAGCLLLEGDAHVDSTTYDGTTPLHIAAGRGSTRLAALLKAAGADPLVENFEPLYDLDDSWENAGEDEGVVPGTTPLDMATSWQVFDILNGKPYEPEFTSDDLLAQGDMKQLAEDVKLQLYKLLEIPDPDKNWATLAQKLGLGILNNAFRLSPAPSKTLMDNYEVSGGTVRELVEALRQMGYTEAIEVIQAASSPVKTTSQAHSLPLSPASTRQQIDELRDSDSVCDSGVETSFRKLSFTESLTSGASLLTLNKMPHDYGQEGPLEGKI

CCN(CC)c1nc(C)cc(OP(=S)(OC)OC)n1
inactive: [1] | [2] | MYC, MYC (gene 4609) | [3] | [4] | [5] | [6] | [7] | [8] | [9]

CC(C)N1C(=O)c2ccccc2NS1(=O)=O
inactive: [1] | [2] | MYC, MYC (gene 4609) | [3] | [4] | [5] | [6] | [7] | [8] | [9]

CCNP(=S)(OC)O/C(C)=C/C(=O)OC(C)C (stereo unspecified)
inactive: [2] | MYC, MYC (gene 4609) | [4] | [5] | [6] | [7] | [8] | [9]
active: [3] 50 µM

CC(C)C1(C)N=C(c2ncccc2C(=O)O)NC1=O (stereo unspecified)
inactive: [2] | MYC, MYC (gene 4609) | [3] | [4] | [6] | [7] | [8] | [9]

O=P(O)(O)CCCl
inactive: [2] | MYC, MYC (gene 4609) | [3] | [4] | [5] | [6] | [7] | [8] | [9]

Cc1cc(C)nc(Nc2ccccc2)n1
inactive: [2] | MYC, MYC (gene 4609) | [3] | [4] | [5] | [6] | [7] | [9]
active: [8] 9.92 µM

C=CCOC(=O)C(C)(C)OC(=O)c1cc(-n2c(=O)cc(C(F)(F)F)n(C)c2=O)ccc1Cl
inactive: [2] | MYC, MYC (gene 4609) | [3] | [4] | [6] | [7] | [8] | [9]

CC(C)NC(=O)N1CC(=O)N(c2cc(Cl)cc(Cl)c2)C1=O
active: MYC, MYC (gene 4609) 13.2 µM | [8] 21.3 µM | [9] 12.7 µM
inactive: [2] | [3] | [4] | [5] | [6] | [7]

CCSC(=O)N1CCCCCC1
inactive: [2] | MYC, MYC (gene 4609) | [3] | [4] | [6] | [7] | [8] | [9]
active: [5] 12.6 µM

CCOC(=O)C(C)OC(=O)c1cc(Oc2ccc(C(F)(F)F)cc2Cl)ccc1[N+](=O)[O-] (stereo unspecified)
inactive: [2] | MYC, MYC (gene 4609) | [5] | [6] | [7] | [8]
active: [4] 9.92 µM | [9] 14.3 µM

O=C(O)c1c(Cl)ccc2cc(Cl)cnc12
inactive: [2] | MYC, MYC (gene 4609) | [3] | [4] | [5] | [6] | [7] | [8] | [9]

CCN(CC)C(=O)C(C)Oc1cccc2ccccc12 (stereo unspecified)
inactive: [2] | MYC, MYC (gene 4609) | [6] | [7] | [9]
active: [3] 76.2 µM | [4] 76.5 µM | [8] 70.1 µM

Nc1c(Cl)c(F)nc(OCC(=O)O)c1Cl
inactive: [2] | MYC, MYC (gene 4609) | [3] | [4] | [5] | [6] | [7] | [8] | [9]

CC1(C)CCC(=Cc2ccc(Cl)cc2)C1(O)Cn1cncn1 (stereo unspecified)
inactive: [2] | MYC, MYC (gene 4609) | [3] | [4] | [6] | [7] | [8] | [9]

COCc1cnc(C2=NC(C)(C(C)C)C(=O)N2)c(C(=O)O)c1 (stereo unspecified)
inactive: [2] | MYC, MYC (gene 4609) | [3] | [4] | [6] | [7] | [8] | [9]

CC1(C)CON(Cc2ccccc2Cl)C1=O
active: [4] 22.5 µM
inactive: [2] | MYC, MYC (gene 4609) | [3] | [5] | [6] | [7] | [8] | [9]

Clc1cccc(C(Cl)(Cl)Cl)n1
inactive: [2] | MYC, MYC (gene 4609) | [3] | [4] | [6] | [7] | [8] | [9]

Nc1cnn(-c2ccccc2)c(=O)c1Cl
inactive: [2] | MYC, MYC (gene 4609) | [3] | [4] | [5] | [6] | [7] | [8] | [9]

OC(c1ccc(Cl)cc1)(c1ccc(Cl)cc1)C(Cl)(Cl)Cl
active: [2] 67.2 µM | MYC, MYC (gene 4609) 73.7 µM | [3] 50 µM | [7] 78.4 µM | [8] 81.9 µM | [9] 80.5 µM
inactive: [4] | [5] | [6]

COC(=O)NC(=S)Nc1ccccc1NC(=S)NC(=O)OC
inactive: [2] | MYC, MYC (gene 4609) | [3] | [4] | [5] | [6] | [7] | [8] | [9]

CNC(=O)Oc1cccc2ccccc12
inactive: [2] | MYC, MYC (gene 4609) | [3] | [4] | [5] | [6] | [7] | [8] | [9]

CCCCC(C#N)(Cn1cncn1)c1ccc(Cl)cc1 (stereo unspecified)
inactive: [2] | MYC, MYC (gene 4609) | [4] | [6] | [7] | [8] | [9]
active: [3] 73.1 µM

CCCN(CC)CC1COC2(CCC(C(C)(C)C)CC2)O1 (stereo unspecified)
inactive: [2] | MYC, MYC (gene 4609) | [3] | [4] | [5] | [6] | [7] | [8] | [9]

CCCCC(O)(Cn1cncn1)c1ccc(Cl)cc1Cl (stereo unspecified)
inactive: [5] | [6] | [7]
active: [2] 67.4 µM | MYC, MYC (gene 4609) 74.7 µM | [3] 92.3 µM | [4] 50 µM | [8] 73.6 µM | [9] 78.8 µM

Cc1nc(N(C)C)nc(OC(=O)N(C)C)c1C
inactive: [2] | MYC, MYC (gene 4609) | [3] | [4] | [6] | [7] | [8] | [9]

CSC(=O)c1c(C(F)F)nc(C(F)(F)F)c(C(=O)SC)c1CC(C)C
inactive: [2] | MYC, MYC (gene 4609) | [3] | [4] | [6] | [7]
active: [8] 90 µM | [9] 33.8 µM

COC(=O)N(C(=O)N1CO[C@@]2(C(=O)OC)Cc3cc(Cl)ccc3C2=N1)c1ccc(OC(F)(F)F)cc1
inactive: [2] | MYC, MYC (gene 4609) | [3] | [6] | [7]
active: [4] 20.5 µM | [8] 47.9 µM | [9] 40 µM

COP(=S)(OC)SCn1nnc2ccccc2c1=O
inactive: [2] | MYC, MYC (gene 4609) | [3] | [4] | [6] | [7] | [8] | [9]

CC1(C)C(C(=O)OC(C#N)c2cccc(Oc3ccccc3)c2)C1(C)C (stereo unspecified)
inactive: [2] | MYC, MYC (gene 4609) | [3] | [4] | [5] | [6] | [7] | [8] | [9]

Clc1nc(Cl)nc(Nc2ccccc2Cl)n1
inactive: [2] | MYC, MYC (gene 4609) | [3] | [4] | [5] | [6] | [7] | [8] | [9]

COCC(C)N(C(=O)CCl)c1c(C)csc1C (stereo unspecified)
inactive: [2] | MYC, MYC (gene 4609) | [3] | [4] | [5] | [6] | [7] | [9]
active: [8] 73.3 µM

CN/C(=N\[N+](=O)[O-])NCc1cnc(Cl)s1
inactive: [2] | MYC, MYC (gene 4609) | [3] | [4] | [6] | [7] | [8]
active: [9] 36.6 µM

CCOP(=O)(OCC)Oc1nc(Cl)c(Cl)cc1Cl
inactive: [2] | [5] | [7] | [9]
active: MYC, MYC (gene 4609) 49.8 µM | [3] 62.7 µM | [4] 59.6 µM | [6] 76.6 µM | [8] 92.2 µM

CCC(C)n1c(=O)[nH]c(C)c(Br)c1=O (stereo unspecified)
active: MYC, MYC (gene 4609) 24.8 µM | [4] 21.1 µM | [8] 19.2 µM | [9] 50 µM
inactive: [2] | [3] | [5] | [6] | [7]

COc1cc(Cl)c(OC)cc1Cl
inactive: [2] | MYC, MYC (gene 4609) | [3] | [4] | [5] | [6] | [7] | [8] | [9]

COC(=O)NS(=O)(=O)c1ccc(N)cc1
inactive: [2] | MYC, MYC (gene 4609) | [3] | [4] | [5] | [6] | [7] | [8] | [9]

CNC(=O)N(C)c1nnc(C(C)(C)C)s1
inactive: [2] | MYC, MYC (gene 4609) | [3] | [4] | [5] | [6] | [7] | [8] | [9]

CCCC(=NOCC)C1=C(O)CC(CC(C)SCC)CC1=O (stereo unspecified)
inactive: [2] | MYC, MYC (gene 4609) | [3] | [4] | [5] | [6] | [7] | [8] | [9]
